This is one part of a sample in which hits are shown more often than they occur.
mcGAS MS inh – mouse cGAS inhibition by mass spec. 0.18% of 130,000 active. recombinant mouse cGAS, cGAMP by RapidFire MS. inhibition, % at 12.5 µM. Q8C6L5;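 active = inhibition of cGAS enzyme activity at or above 60%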;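 also: enzyme stimulated by 45 bp dsDNA with ATP and GTP substrates; cGAMP share of summed cGAMP plus half ATP and half GTP signals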
Target sequence (Q8C6L5 whole entry, looked up): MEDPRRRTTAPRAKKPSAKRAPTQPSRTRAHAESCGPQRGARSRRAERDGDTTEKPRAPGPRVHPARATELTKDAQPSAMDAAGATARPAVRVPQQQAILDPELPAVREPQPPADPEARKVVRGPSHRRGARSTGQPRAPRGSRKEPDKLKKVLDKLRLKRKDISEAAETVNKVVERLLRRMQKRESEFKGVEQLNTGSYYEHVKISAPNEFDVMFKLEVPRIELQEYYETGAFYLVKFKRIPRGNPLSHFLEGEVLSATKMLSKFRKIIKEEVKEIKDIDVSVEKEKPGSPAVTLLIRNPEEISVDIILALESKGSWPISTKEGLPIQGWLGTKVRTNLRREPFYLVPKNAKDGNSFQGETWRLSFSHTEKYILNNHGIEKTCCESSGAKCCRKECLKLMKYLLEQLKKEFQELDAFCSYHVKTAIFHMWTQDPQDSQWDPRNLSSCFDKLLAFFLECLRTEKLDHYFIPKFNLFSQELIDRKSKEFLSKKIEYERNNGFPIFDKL
A number is an active result; 0 = inactive; ! = not active in a repeat.

SMILES	mcGAS MS inh
CCCCCCCCCCCC[N+](C)(C)CCOc1ccccc1	0
Cc1cc(O)ccc1C(=O)O	0
CCOc1cc(-c2[nH]c(=S)[nH]c(=O)c2C#N)ccc1O	99
COc1cc(C=C2C(=O)N(C)C(=O)N(C)C2=O)ccc1O	0
Cc1ccccc1-n1c(SCCc2ccncc2)nnc1-c1ccncc1	0
O=C1NCCc2c(OCC(=O)N3CCCCC3)cccc21	0
CCC1(O)CC(OC2CC(N(C)C)C(OC3CC(O)C(OC4CCC(=O)C(C)O4)C(C)O3)C(C)O2)c2c(cc3c(c2O)C(=O)c2c(O)cccc2C3=O)C1C(=O)OC (stereo not drawn)	97
Cc1cc(C)nc(NCc2nc(-c3cccs3)n[nH]2)n1	0
Cc1ccc(-c2nc(C=Nc3cccc(C)c3)c(O)o2)cc1	0
CN(C)c1nc(-c2ccc(OC(F)F)cc2OC(F)F)cs1	0
CN(C)c1nc2nonc2nc1NC1CCC1	0
CC1CCN(Cc2nnnn2CC(=O)N(C)Cc2cccnc2)CC1	0
CNC(=O)c1nnc2n1CCN(C(=O)c1ccccc1)C2	0
CC1ON=C(c2ccco2)N(Cc2ccc(S(C)(=O)=O)cc2)C1=O (stereo not drawn)	66
CC(C)C(C)NC(=O)c1ccc2c(c1)S(=O)(=O)Nc1ncnn1-2 (stereo not drawn)	0
Cc1cc(CN2CCC(C)CC2)c(C)c(C2NCCc3[nH]cnc32)c1 (stereo not drawn)	0
Cc1cccc(N=Cc2nc(-c3cccc4ccccc34)oc2O)c1	88
COc1ccc(NC(=O)NNC(=O)c2ccc(=O)n(Cc3ccc(C)cc3)c2)c(OC)c1	0
CCC(C)[n+]1c(C)cc(C=C2Sc3ccccc3N2CC)cc1C (stereo not drawn)	0
COc1cccc2c1C(=O)c1c(O)c3c(c(O)c1C2=O)C[C@@](O)(C(=O)CO)C[C@@H]3O[C@H]1C[C@H](N)[C@H](O)[C@H](C)O1	96
O=C(N=C1c2ccccc2CN1c1ccc2c(c1)OCO2)c1ccco1	0
CC(C)c1ccc(-n2ccnc2SCC(=O)NC(N)=O)cc1	0
CCn1nc(C(C)(C)C)cc1C(=O)NCC1(N)CCCC1	0
N=C1c2ccccc2CN1c1ccc(N2Cc3ccccc3C2=N)c(Cl)c1	0
COc1ccc(CN2CCN(Cc3cnc(-c4cccc(C)c4)nc3)CC2CCO)cc1C (stereo not drawn)	0
SMILES	mcGAS MS inh
CC(=O)c1cccc(S(=O)(=O)NC(CC(=O)O)c2ccc(F)cc2)c1 (stereo not drawn)	0
O=C1CC(=O)N2C(c3ccccc3)=CSC2(OCCS)N1 (stereo not drawn)	0
COC(=O)CSC1=NS(=O)(=O)c2ccccc2N1	0
CC1ON=C(c2ccco2)N(C/C=C/c2ccccc2)C1=O (stereo not drawn)	0
Cc1ccc(OCCN2CCC2(C)C(=O)Nc2cccc(Oc3ccccc3)c2)cc1 (stereo not drawn)	0
CCOc1cc(C2=NN(c3ccc(C)cc3)C(=O)CC2)ccc1O	0
Cc1cc2n(c1)CCn1c(C)ccc1-2	0
COC(=O)c1nc2n(n1)-c1ccccc1S(=O)(=O)N2	91
Cc1cc(Cl)ccc1N=Cc1nc(-c2ccccc2Br)oc1O	0
Nc1ccc(O)c(C(=O)O)c1	0
C[N+](C)(C)CCCCCC[N+](C)(C)C	0
NC(=O)c1ccsc1NC(=O)CN1CCN(C(=O)c2cccs2)CC1	0
COc1ccc(CCNC(=O)Cn2nc(C)c3cnn(-c4ccccc4)c3c2=O)cc1OC	0
COc1cccc2c1C(=O)c1c(O)c3c(c(O)c1C2=O)C[C@@](O)(C(C)=O)C[C@@H]3OC1CC(N)C(O)C(C)O1 (stereo partly drawn)	93
Cc1ccc(Cl)cc1N=Cc1nc(-c2ccc(Cl)cc2)oc1O	0
O=C(O)C12CCCC(Br)(CCC1)C2	0
COC(=O)c1c(N2C(=O)C=CC2=O)sc2c1CCCC2	91
Cc1ccc(Cl)cc1N=Cc1nc(-c2cccc3ccccc23)oc1O	83
COc1ccc(Cl)cc1CN1C(=O)CON=C1c1ccc(C)cc1	63
Cc1cc(C)c(S(=O)(=O)N(C)C(=O)c2cn(C)nc2C)c(C)c1	0
CC(C)n1nccc1NS(=O)(=O)c1ccc(F)cc1F	0
O=C(Cn1cnnn1)Nc1nc(-c2cccc3ccccc23)cs1	0
CCN1C(=CC=Cc2sc3ccccc3[n+]2CC)Sc2ccccc21	70
COc1ccc(Cl)cc1CN1C(=O)CON=C1c1ncccc1C	0
COc1ccc(C(C)=O)cc1CN1C(=O)C(C)ON=C1c1ccco1 (stereo not drawn)	0
SMILES	mcGAS MS inh
CCc1nn(-c2ccccc2)c(NC(=O)c2cccnc2OC)c1C	0
O=C(COC(=O)C(=Cc1cccs1)c1cccs1)NC1CCS(=O)(=O)C1 (stereo not drawn)	0
CCOC(=O)Cc1csc(NC(=O)C(C)Oc2cccc(C)c2)n1 (stereo not drawn)	0
Oc1oc(-c2cccc3ccccc23)nc1C=Nc1cccc(F)c1	0
COc1cc(/C=C/c2ccc(O)c(OC)c2)ccc1O	0
COCCn1c(C)cn2c3c(=O)n(Cc4cc(C)ccc4C)c(=O)n(C)c3nc12	0
O=C(O)C1=CC(=C(c2ccc(O)c(C(=O)O)c2)c2ccc(O)c(C(=O)O)c2)C=CC1=O	95
Cc1cccc(Nc2ncccc2C(=O)Nc2ccccc2)c1C	0
COc1cccc(N2C(=S)N(c3ccccc3)C3CS(=O)(=O)CC32)c1 (stereo not drawn)	0
O=C(O)C12CC3CC(CC(C3)C1)C2	0
CCOC(=O)NC(=S)NN(C)c1nc(C)cnc1C	0
COC1CCC(N(C)C(=O)c2ccn(-c3ccc(F)cc3)n2)CC1 (stereo not drawn)	0
CCCC(=O)N1CCC1(C)C(=O)NS(=O)(=O)Cc1cccc(Cl)c1 (stereo not drawn)	0
CC(C)n1cnnc1CN(C)Cc1ccc2c(c1)OC(F)(F)O2	0
N#Cc1c(-c2ccco2)[nH]c(=S)[nH]c1=O	0
CCn1c(C)cc(C(=O)O)c1C	0
COC(=O)c1c(N)sc2c1CCC2	0
CC(C)c1ocnc1C(=O)OCC1CC(=O)N(c2ccccc2)C1 (stereo not drawn)	0
CC(C)c1nc2oc3ccccc3c(=O)c2c(=O)n1-c1ccccc1	0
O=C(c1cn(-c2ccccc2)nn1)N1CCN(C(=O)N2CCOCC2)CC1	0
CCN1C(=Cc2ccc3cc(C)ccc3[n+]2CC)Sc2ccccc21	0
CCn1c(=O)n(CC(=O)N(C)CC(=O)Nc2c(C)cc(C)cc2C)c2ccccc21	0
COC(=O)c1c(N)sc2c1CCCC2	0
COC(=O)c1ccc(-c2nc(CN(C)Cc3cccc(-n4nc(C)cc4C)c3)c(C)o2)cc1	0
COc1cc(/C=c2\sc3nc4cc(Br)cnc4n3c2=O)ccc1O	72
SMILES	mcGAS MS inh
CCC(C)N(CC(=O)Nc1nc(C)c(C)s1)S(=O)(=O)c1ccc2ccccc2c1 (stereo not drawn)	0
O=C(NC1CCCC1)c1cccc(N2NC(=O)C3CC=CCC3C2=O)c1 (stereo not drawn)	0
COc1ccc(NC(=O)NCCn2nc(-c3cccnc3)ccc2=O)cc1OC	0
O=C(OCCOc1ccccc1)C(C(F)(F)F)C(F)(F)F	0
CCCCCCCCCCCCCCCC[N+](C)(C)C	98!
Cc1cnc(C)c(N(C)C)n1	93
COC(=O)c1cc2c(=O)n(-c3ccc(C(C)C)cc3)ccc2nc1C	0
Cc1ccccc1CN1C(=O)CON=C1c1ccc(N(C)C)cc1	0
Cc1ccc2n1CCn1cc(-c3ccccc3)cc1-2	77
CCOCCOC(=O)C1=C(C)NC(=O)NC1c1ccccc1F (stereo not drawn)	0
CC(=O)Nc1ccc(C)c(S(=O)(=O)NCCc2ccc(C(C)C)cc2)c1	0

Screening data (PubChem)
